# Experimental data published in PubChem BioAssay (Tox21).
# Unmarked numbers belong to inactive results. Active and inactive are the calls of the source. Calls follow the shape of the dose curve; as a rule, active = well fitted curve in the direction sought with a large enough effect in the repeat runs; inconclusive = weak or mixed curves; inactive = flat fitted curve, though single readings scatter.
# Test: qHTS assay to test for compound auto fluorescence at 460 nm (blue) in HepG2 cell free culture (AID 720685)
# Conditions: Cell-free culture medium, blue autofluorescence 405/460 nm; series mostly up to 91.3 µM
# Text: U.S. Tox21 Program National Center for Advancing Translational Sciences [NCATS] NIH Chemical Genomics Center [NCGC] U.S. Environmental Protection Agency [EPA] National Institutes of Environmental Health Sciences [NIEHS] National Toxicology Program [NTP] U.S. Food and Drug Administration [FDA] Tox21 Assay Overview: Compound auto fluorescence often interferes with screening of the compound library against various biological targets and signaling pathways. Some of these compounds may have fluorophoric properties. Such properties may interfere with the assay outputs resulting in false positives and/or negatives. To decrease such complications and ensure the compound activities are relevant in terms of biological response, the Tox21 10K compound library was screened for auto fluorescence. From the fluorophores used as reporter signals in our screening assays, the auto fluorescence equivalencies of compounds against three fluorophores have been evaluated: Triamterene, Fluorescein and Rose Bengal sodium for blue, green and red fluorescence, respectively. The fluorescence intensities were measured using Excitation/Emission wavelengths at 405/460nm, 485/535nm and 540/590nm for blue, green and red labels, respectively. This assay includes the blue fluorescence data.
# Tox21 Assay Protocol Summary: 5 uL of culture medium (MEM containing 10% FBS) per well was dispensed into black wall/clear bottom 1536-well plates using a Multidrop Combi Dispenser (ThermoFisher Scientific, Waltham, MA). After 23 nL compound or DMSO vehicle was transferred into assay plate by a pintool work station (Kalypsys, San Diego, CA), fluorescence intensities in the assay plates were measured by an Envision (PerkinElmer, Shelton, CT) plate reader using three labels for measuring blue, green and red fluorescence at […] 460, 535 and 590nm respectively.
# % is scaled to controls: 0 for no effect and ±100 for the full control effect.
Structure (SMILES),outcome,"fluorescence, % of fluorescent control"
O=C1c2ccccc2C(=O)c2c1ccc(O)c2O,inactive,
O=C(O)COCC(=O)O,inactive,
CO[C@@H]1COCC[C@@H]1N[C@@H]1CC[C@@](C(=O)N2CCc3ncc(C(F)(F)F)cc3C2)(C(C)C)C1,inactive,
Cc1ccc2ccccc2c1[N+](=O)[O-],inactive,
FC(F)(Cl)C(F)(Cl)Cl,inactive,
C[C@H](CN1CCCC1)C(=O)c1ccc(C(F)(F)F)cc1,inactive,
C=CC(=O)NC(C)(C)C,inactive,
C=C[Si](OCC)(OCC)OCC,inactive,
C[Si](C)(C)O[Si](C)(C)O[Si](C)(C)C,inactive,
O=C(O)c1c2ccccc2cc2ccccc12,inactive,
CCCCCCCCC(=O)OCC(C)OC(=O)CCCCCCCC (stereo not given),inactive,
O=C(O)c1ccc2cc(O)ccc2c1,inactive,
C1=COCCC1,inactive,
O=C(O)c1ccncc1,inactive,
OCCCO,inactive,
O=C(O)c1cccnc1Nc1cccc(C(F)(F)F)c1,inactive,
NC(=O)c1ccccc1C(N)=O,inactive,
CC(=O)S[C@H](C(=O)N[C@H]1Cc2ccccc2[C@H]2CCC[C@@H](C(=O)O)N2C1=O)C(C)C,inactive,
CC[C@H](NC(C)C)[C@H](O)c1ccc(O)c2[nH]c(=O)ccc12,inactive,
CCc1cnc(C(=O)O)c(C(=O)O)c1,inactive,

Structure (SMILES),outcome,"fluorescence, % of fluorescent control"
Cc1ccc(NC=O)c(C)c1,inactive,
C=CC(C)CCC=C(C)C (stereo not given),inactive,
CCC(C)C1N=C(C)C(C)S1 (stereo not given),inactive,
CCC(C)CCCC(C)(C)O (stereo not given),inactive,
[O-][n+]1ccc(Cl)cc1,inactive,
O=C(O)c1ccc(O)c(O)c1,inactive,
CC(C)(C)N,inactive,
O=S(=O)(O)c1cc(Cl)c(Cl)cc1Cl,inactive,
CC(C)C[C@H](NC(=O)[C@H](Cc1ccccc1)NC(=O)c1cnccn1)B(O)O,inactive,
CCCCCCCCNC,inactive,
CC(C)CCCCCOC(=O)CS,inactive,
CCCCCCCCCCCCCCCCCCCl,,-0.0175% [at 3.72 µM]
CCCCCCCCCCCCSC#N,inactive,
COC(=O)Cc1cccc2ccccc12,inactive,
COc1ccc(/C=C/c2cc(OC)cc(=O)o2)cc1,inactive,
COC=O,,-0.142% [at 9.17 µM]
CC1=C(C)C(=O)C(CCCCC#CCCCC#CCO)=C(C)C1=O,inactive,
CCCCCO,inactive,
Cc1c(-c2cccnc2)c2ccccc2n1CCCCC(=O)O,inactive,
CC1(C)CC(O)CC(C)(C)N1[O],inactive,
